Source: PubChem BioAssay (NCI)
The panel holds about 79,000 compounds, 15% with a hit somewhere; the sample as a whole holds those more often. Active and inactive are the calls of the source. No stated cut-off is given here; in the data, active means growth inhibition above about 70%; inactive means the rest.

Columns and labels:
[1] = NCI Yeast Anticancer Drug Screen. Data for the rad50 strain (AID 155);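 further: 0% = growth of vehicle-only cultures of the same strain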; conditions: S. cerevisiae rad50 strain growth inhibition, hits give high values
Outline: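 Cells are treated with compound, grown, and their growth is then scored against vehicle-only cultures of the same repair-deficient yeast strain.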

[2] = NCI Yeast Anticancer Drug Screen. Data for the mec2-1 strain (AID 157); conditions: S. cerevisiae mec2-1 strain, hits give high values
Outline: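 Compounds were applied to mec2-1 yeast cells. Their growth was then compared with that of vehicle-treated cultures to give growth inhibition.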

[3] = NCI Yeast Anticancer Drug Screen. Data for the sgs1 mgt1 strain (AID 161);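 further: 0% = growth of cultures given vehicle only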; conditions: S. cerevisiae sgs1 mgt1 strain, hits give high values
Outline: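 Yeast cells carrying a defined DNA-repair defect were exposed to test compounds. Growth inhibition was measured relative to vehicle-treated controls.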

[4] = NCI Yeast Anticancer Drug Screen. Data for the cln2 rad14 strain (AID 165);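 further: 0% = growth equal to vehicle treated cultures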; conditions: S. cerevisiae cln2 rad14 strain, hits give high values
Outline: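 Strain: cln2 rad14 yeast, altered in cell cycle control and DNA damage repair. Read-out: growth inhibition vs vehicle.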

[5] = NCI Yeast Anticancer Drug Screen. Data for the bub3 strain (AID 167); conditions: S. cerevisiae bub3 mutant strain, hits give high values
Outline: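 Part of a panel of yeast mutants defective in DNA damage repair or cell cycle regulation. Each strain is grown with compound, and inhibition is calculated relative to solvent-treated cultures.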

[6] = NCI Yeast Anticancer Drug Screen. Data for the mlh1 rad18 strain (AID 175); conditions: S. cerevisiae mlh1 rad18 strain growth inhibition, hits give high values
Outline: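 A repair-deficient yeast strain is exposed to test compound, and growth is scored relative to vehicle-treated controls.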

[7] = at 5.0 µM (retest, dose inferred, filed as 0.5)
[8] = at 50.0 µM (retest, dose inferred, filed as 5.0)

Measured: growth inhibition

O=C(/C=C/C(=O)OCCCl)OCCCl
active: [1]; [8] 95% | [2]; [8] 85% | [2]; at 50.0 µM 82.2% | [3]; at 50.0 µM 92.5% | [5]; [8] 91% | [5]; at 50.0 µM 71.2% | [6]; [8] 95% | [6]; at 50.0 µM 95.2%
inactive: [1]; [7] 5% | [1]; at 50.0 µM 69.2% | [2]; [7] -24% | [3]; [7] 4% | [3]; [8] 62% | [4]; [7] 4% | [4]; [8] 27% | [4]; at 50.0 µM -22.8% | [5]; [7] 46% | [6]; [7] 4%

Cn1c(N)c(NC(=O)CCl)c(=O)n(C)c1=O
inactive: [1]; [7] 21% | [1]; [8] 20% | [1]; at 50.0 µM 16.4% | [2]; [7] 3% | [2]; [8] 5% | [2]; at 50.0 µM -5.8% | [3]; [7] -13% | [3]; [8] -2% | [3]; at 50.0 µM -16.9% | [4]; [7] 1% | [4]; [8] 2% | [4]; at 50.0 µM 12.8% | [5]; [7] 8% | [5]; [8] 7% | [5]; at 50.0 µM -2.45% | [6]; [7] 7% | [6]; [8] 0% | [6]; at 50.0 µM 16.9%

O=S(=O)(c1ccc(OCC(O)COc2ccc(S(=O)(=O)c3ccc(OCC4CO4)cc3)cc2)cc1)c1ccc(OCC2CO2)cc1 (stereo not given)
active: [6]; at 50.0 µM 78.1%
inactive: [1]; [7] -5% | [1]; [8] -9% | [1]; at 50.0 µM 21.6% | [2]; [7] 4% | [2]; [8] 11% | [2]; at 50.0 µM 37.2% | [3]; [7] 0% | [3]; [8] 19% | [3]; at 50.0 µM 63.1% | [4]; [7] 3% | [4]; [8] 25% | [4]; at 50.0 µM 2.95% | [5]; [7] -4% | [5]; [8] -2% | [5]; at 50.0 µM -20.5% | [6]; [7] 8% | [6]; [8] 29%

O=C(O)/C(=C\c1ccc(F)cc1)c1ccccc1
inactive: [1]; [7] -3% | [1]; [8] -12% | [1]; at 50.0 µM 48% | [2]; [7] -18% | [2]; [8] -9% | [2]; at 50.0 µM 64.9% | [3]; [7] -4% | [3]; [8] -16% | [3]; at 50.0 µM 11.9% | [4]; [7] 29% | [4]; [8] 11% | [4]; at 50.0 µM 38.8% | [5]; [7] 3% | [5]; [8] 28% | [6]; [7] -12% | [6]; [8] 9% | [6]; at 50.0 µM 50.2%
active: [5]; at 50.0 µM 70.8%

O=S(=O)(Nc1ccc2ccccc2c1)c1ccccc1
inactive: [1]; [7] -10% | [2]; [7] -21% | [3]; [7] 2% | [4]; [7] 7% | [5]; [7] -9% | [6]; [7] -18%
active: [1]; [8] 98% | [1]; at 50.0 µM 97.7% | [2]; [8] 99% | [2]; at 50.0 µM 98% | [3]; [8] 99% | [3]; at 50.0 µM 97.8% | [4]; [8] 93% | [4]; at 50.0 µM 92.2% | [5]; [8] 99% | [5]; at 50.0 µM 97.2% | [6]; [8] 98% | [6]; at 50.0 µM 98%

Cc1c(S(C)=O)[n+](=O)c2ccccc2n1[O-] (stereo not given)
inactive: [1]; [7] 13% | [1]; at 50.0 µM 32.9% | [2]; [7] 0% | [2]; at 50.0 µM 33.7% | [3]; [7] 8% | [3]; at 50.0 µM 35.9% | [4]; [7] 2% | [4]; [8] 40% | [4]; at 50.0 µM 7.75% | [5]; [7] -2% | [5]; at 50.0 µM -5.5% | [6]; [7] 18% | [6]; at 50.0 µM 58.6%
active: [1]; [8] 85% | [2]; [8] 93% | [3]; [8] 92% | [5]; [8] 89% | [6]; [8] 96%

COc1ccc2c(c1)CCc1c-2ccc(C)c1CCC(=O)O
inactive: [1]; [7] 5% | [2]; [7] 21% | [2]; at 50.0 µM 63.8% | [3]; [7] 19% | [3]; at 50.0 µM 63.9% | [4]; [7] -3% | [5]; [7] 10% | [5]; at 50.0 µM 60.2% | [6]; [7] 22%
active: [1]; [8] 99% | [1]; at 50.0 µM 72.2% | [2]; [8] 100% | [3]; [8] 99% | [4]; [8] 99% | [4]; at 50.0 µM 74.2% | [5]; [8] 99% | [6]; [8] 100% | [6]; at 50.0 µM 90%

CC(=O)NC1=C(Oc2ccccc2)C(=O)c2ccccc2C1=O
active: [1]; [7] 94% | [1]; [8] 99% | [1]; at 50.0 µM 99.2% | [2]; [7] 98% | [2]; [8] 100% | [2]; at 50.0 µM 97.8% | [3]; [7] 88% | [3]; [8] 100% | [3]; at 50.0 µM 99.1% | [4]; [7] 89% | [4]; [8] 100% | [4]; at 50.0 µM 70% | [5]; [7] 98% | [5]; [8] 100% | [5]; at 50.0 µM 94.5% | [6]; [7] 96% | [6]; [8] 99% | [6]; at 50.0 µM 99.1%

N#CSCC(=O)c1ccc(Cl)cc1
active: [1]; at 50.0 µM 89.5% | [2]; at 50.0 µM 91% | [3]; [7] 92% | [3]; [8] 98% | [3]; at 50.0 µM 92.5% | [4]; [7] 83% | [4]; [8] 98% | [4]; at 50.0 µM 89.5% | [5]; [7] 93% | [5]; [8] 99% | [5]; at 50.0 µM 89.5% | [6]; at 50.0 µM 89.5%
inactive: [1]; [7] 43% | [1]; [8] 61% | [2]; [7] 60% | [2]; [8] 63% | [6]; [7] 36% | [6]; [8] 56%

CCCCCCCN(CCCCCCC)CC(O)c1ccc2ccc3ccccc3c2c1 (stereo not given)
active: [1]; [8] 76% | [2]; [8] 73% | [3]; [8] 85% | [3]; at 50.0 µM 81.2% | [5]; [8] 78% | [6]; [8] 78% | [6]; at 50.0 µM 79.2%
inactive: [1]; [7] 19% | [1]; at 50.0 µM 68.2% | [2]; [7] 8% | [2]; at 50.0 µM 62% | [3]; [7] 36% | [4]; [7] 13% | [4]; [8] 59% | [4]; at 50.0 µM 38% | [5]; [7] 16% | [5]; at 50.0 µM 59.4% | [6]; [7] 12%
